Test results taken from PubChem BioAssay (EPA / NIEHS).
Results filed as inconclusive are left out. Active and inactive are the calls of the source. Rule for the calls, unless noted: active = hit-call score of the fitted dose curve at least 0.9, where 1 is the maximum; inconclusive = response in the unintended direction; inactive = score below 0.9.

What was measured:
[1] = target: Glucocorticoid receptor (Homo sapiens) (UniProt P04150); experiment: NVS_NR_hGR: NovaScreen (NVS) Nuclear Receptor Binding Assay for human Glucocorticoid Receptor (GR) (AID 2283363);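 note: activity is loss of specific radioligand binding signal relative to DMSO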
Sequence of Glucocorticoid receptor (Homo sapiens) (P04150 whole entry, looked up): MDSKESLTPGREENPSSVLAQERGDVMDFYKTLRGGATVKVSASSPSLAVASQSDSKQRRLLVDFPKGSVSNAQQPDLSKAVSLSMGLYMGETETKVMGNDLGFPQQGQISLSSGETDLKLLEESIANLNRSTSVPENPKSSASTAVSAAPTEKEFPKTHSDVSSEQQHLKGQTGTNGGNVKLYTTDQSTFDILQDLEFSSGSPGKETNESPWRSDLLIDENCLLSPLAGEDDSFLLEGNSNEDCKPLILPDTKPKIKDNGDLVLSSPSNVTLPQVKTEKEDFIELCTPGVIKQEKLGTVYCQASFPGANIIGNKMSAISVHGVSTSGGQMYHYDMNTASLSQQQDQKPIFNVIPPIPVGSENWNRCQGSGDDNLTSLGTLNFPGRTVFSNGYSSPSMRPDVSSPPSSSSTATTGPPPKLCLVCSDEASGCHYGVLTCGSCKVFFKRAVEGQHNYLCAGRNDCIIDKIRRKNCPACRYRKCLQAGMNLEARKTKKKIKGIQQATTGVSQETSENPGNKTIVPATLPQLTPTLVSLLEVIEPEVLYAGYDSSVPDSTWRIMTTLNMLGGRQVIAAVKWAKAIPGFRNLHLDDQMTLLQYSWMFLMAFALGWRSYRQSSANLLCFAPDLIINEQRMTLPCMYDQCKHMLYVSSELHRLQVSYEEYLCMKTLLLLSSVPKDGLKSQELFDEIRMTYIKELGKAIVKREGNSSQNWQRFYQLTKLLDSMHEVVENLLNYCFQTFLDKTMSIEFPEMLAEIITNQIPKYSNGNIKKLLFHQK
Procedure, shortened: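 Cell-free radioligand binding with extracted receptor protein, read by filter-based scintillation counting 16 hours after dosing. Loss of specific signal versus DMSO baseline was scored. Primary screen ran in duplicate at 25 uM; actives were followed up in concentration series.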

[2] = target: Nuclear receptor subfamily 1 group I member 2 (Homo sapiens) (UniProt O75469); experiment: NVS_NR_hPXR: NovaScreen (NVS) Nuclear Receptor Binding Assay for human Pregnane X Receptor (PXR) (AID 2283365);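 note: a drop in FRET signal versus DMSO baseline means the compound binds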
Sequence of Nuclear receptor subfamily 1 group I member 2 (Homo sapiens) (O75469 whole entry, looked up): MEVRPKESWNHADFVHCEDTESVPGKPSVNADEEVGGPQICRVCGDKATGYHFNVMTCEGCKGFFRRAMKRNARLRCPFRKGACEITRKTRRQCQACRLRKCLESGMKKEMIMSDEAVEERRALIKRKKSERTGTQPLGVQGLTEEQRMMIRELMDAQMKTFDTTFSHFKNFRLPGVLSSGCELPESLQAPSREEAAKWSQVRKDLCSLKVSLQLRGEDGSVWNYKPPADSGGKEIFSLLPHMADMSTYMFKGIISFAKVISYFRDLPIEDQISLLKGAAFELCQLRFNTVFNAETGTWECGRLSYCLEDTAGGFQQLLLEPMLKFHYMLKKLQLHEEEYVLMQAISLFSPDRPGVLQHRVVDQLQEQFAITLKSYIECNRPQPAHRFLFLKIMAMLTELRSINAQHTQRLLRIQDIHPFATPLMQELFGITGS
Procedure, shortened: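 Read-out: TR-FRET, human PXR, 2 h post-dosing, cell-free. Loss of signal vs DMSO taken as binding activity; 25 uM primary, concentration series secondary.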

[3] = target: Peroxisome proliferator-activated receptor gamma (Homo sapiens) (UniProt P37231); experiment: NVS_NR_hPPARg: NovaScreen (NVS) Nuclear Receptor Binding Assay for human Peroxisome Proliferator-activated Receptor gamma (PPARg) (AID 2283370)
Sequence of Peroxisome proliferator-activated receptor gamma (Homo sapiens) (P37231 whole entry, looked up, the tested form may be a part): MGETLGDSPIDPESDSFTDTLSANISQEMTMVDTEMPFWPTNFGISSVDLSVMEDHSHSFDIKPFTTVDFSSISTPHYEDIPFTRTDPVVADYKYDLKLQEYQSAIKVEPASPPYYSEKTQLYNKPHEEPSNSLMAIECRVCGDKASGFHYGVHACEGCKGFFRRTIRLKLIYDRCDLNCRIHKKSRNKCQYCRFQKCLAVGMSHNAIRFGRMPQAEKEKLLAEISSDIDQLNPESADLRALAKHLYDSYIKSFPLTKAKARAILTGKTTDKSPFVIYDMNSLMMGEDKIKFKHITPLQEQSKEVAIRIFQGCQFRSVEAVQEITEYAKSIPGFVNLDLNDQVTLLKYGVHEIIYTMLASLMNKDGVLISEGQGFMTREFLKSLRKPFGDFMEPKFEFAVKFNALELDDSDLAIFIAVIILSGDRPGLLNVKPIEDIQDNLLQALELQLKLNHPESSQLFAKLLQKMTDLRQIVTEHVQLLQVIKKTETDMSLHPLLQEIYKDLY
Procedure, shortened: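 Extracted receptor protein, cell-free; compound incubated 2 h then fluorescence polarization read. Baseline: DMSO. Actives from 25 uM duplicate screen re-run across concentrations.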

[4] = target: Agonist Androgen Response Element (ARE), AR (gene 367) (UniProt P10275); experiment: OT_AR_ARELUC_AG_1440: Odyssey Thera (OT) 24-hour CHO-K1 Luciferase Assay for Agonist Androgen Response Element (ARE) (AID 2283379)
Sequence of Agonist Androgen Response Element (ARE), AR (gene 367) (P10275 whole entry, looked up): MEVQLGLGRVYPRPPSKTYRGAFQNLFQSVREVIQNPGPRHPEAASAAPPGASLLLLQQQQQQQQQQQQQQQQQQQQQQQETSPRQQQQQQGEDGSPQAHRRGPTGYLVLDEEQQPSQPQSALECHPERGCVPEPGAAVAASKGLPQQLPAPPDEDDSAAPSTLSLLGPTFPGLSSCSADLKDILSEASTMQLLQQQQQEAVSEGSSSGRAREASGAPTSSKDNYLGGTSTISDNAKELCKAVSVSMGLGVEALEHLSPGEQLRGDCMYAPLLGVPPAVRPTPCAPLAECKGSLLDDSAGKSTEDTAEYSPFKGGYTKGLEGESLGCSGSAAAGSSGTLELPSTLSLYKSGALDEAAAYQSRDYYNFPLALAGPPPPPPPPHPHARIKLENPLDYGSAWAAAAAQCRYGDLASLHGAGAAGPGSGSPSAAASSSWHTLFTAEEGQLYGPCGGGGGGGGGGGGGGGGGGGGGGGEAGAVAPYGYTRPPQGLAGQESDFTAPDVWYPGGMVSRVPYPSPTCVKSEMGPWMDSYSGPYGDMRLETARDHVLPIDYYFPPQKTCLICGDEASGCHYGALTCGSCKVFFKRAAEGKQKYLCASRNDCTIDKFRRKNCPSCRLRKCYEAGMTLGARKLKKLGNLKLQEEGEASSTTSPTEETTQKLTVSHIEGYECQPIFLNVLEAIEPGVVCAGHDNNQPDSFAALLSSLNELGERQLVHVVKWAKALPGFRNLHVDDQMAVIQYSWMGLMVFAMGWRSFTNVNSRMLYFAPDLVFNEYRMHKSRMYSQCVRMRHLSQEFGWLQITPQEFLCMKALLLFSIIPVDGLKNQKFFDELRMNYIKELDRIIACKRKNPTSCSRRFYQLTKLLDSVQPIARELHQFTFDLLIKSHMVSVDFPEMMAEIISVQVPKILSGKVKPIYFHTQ
Procedure, shortened: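 Seed CHO-K1 cells; dose compounds for 24 h; add D-luciferin plus ATP in PBS; read luminescence. Signal increase relative to vehicle defines agonist activity, with at least 3 replicate wells per sample.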

[5] = target: Estrogen receptor beta (Homo sapiens) (UniProt Q92731); experiment: OT_ER_ERbERb_1440: Odyssey Thera (OT) 24-hour HEK293T Protein-Complementation Assay for Estrogen Receptor-beta/-beta Homodimer (AID 2283380);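 note: fluorescence gain from ER beta LBD homodimer complementation read by laser scanning cytometry; scored as signal increase over DMSO baseline for both agonists and antagonists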
Sequence of Estrogen receptor beta (Homo sapiens) (Q92731 whole entry, looked up, the tested form may be a part): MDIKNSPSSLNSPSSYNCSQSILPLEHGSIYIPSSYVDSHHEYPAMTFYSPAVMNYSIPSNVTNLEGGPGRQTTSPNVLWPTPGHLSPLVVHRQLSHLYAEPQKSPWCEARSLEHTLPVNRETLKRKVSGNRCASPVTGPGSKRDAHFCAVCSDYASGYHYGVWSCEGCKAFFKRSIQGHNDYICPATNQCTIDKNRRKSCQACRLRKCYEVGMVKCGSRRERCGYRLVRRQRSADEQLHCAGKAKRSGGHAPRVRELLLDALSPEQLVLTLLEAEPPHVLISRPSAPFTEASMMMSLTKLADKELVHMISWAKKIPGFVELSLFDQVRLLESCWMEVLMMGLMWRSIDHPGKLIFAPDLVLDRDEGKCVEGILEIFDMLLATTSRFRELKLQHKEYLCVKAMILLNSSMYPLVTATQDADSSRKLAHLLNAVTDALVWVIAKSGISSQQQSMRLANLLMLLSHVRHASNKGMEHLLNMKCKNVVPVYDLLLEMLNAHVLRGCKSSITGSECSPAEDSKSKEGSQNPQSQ
Procedure, shortened: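 HEK293T cells stably expressing human ER-beta LBD (aa 310-547) PCA homodimer pair, dosed 24 h; formaldehyde-fixed, Draq5-stained. Readout: increase in nuclear (agonist) or nuclear plus cytoplasmic (antagonist) fluorescence intensity versus DMSO, gain-of-signal fitting.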

[6] = target: Estrogen receptor (Homo sapiens) (UniProt P03372); experiment: OT_ERa_GFPERaERE_0480: Odyssey Thera (OT) 8-hour HeLa Transcription Induction Assay for Estrogen Receptor (AID 2283381; active = hit-call score of the fitted dose curve at least 0.9, where 1 is the maximum; inactive = score below 0.9)
Sequence of Estrogen receptor (Homo sapiens) (P03372 whole entry, looked up): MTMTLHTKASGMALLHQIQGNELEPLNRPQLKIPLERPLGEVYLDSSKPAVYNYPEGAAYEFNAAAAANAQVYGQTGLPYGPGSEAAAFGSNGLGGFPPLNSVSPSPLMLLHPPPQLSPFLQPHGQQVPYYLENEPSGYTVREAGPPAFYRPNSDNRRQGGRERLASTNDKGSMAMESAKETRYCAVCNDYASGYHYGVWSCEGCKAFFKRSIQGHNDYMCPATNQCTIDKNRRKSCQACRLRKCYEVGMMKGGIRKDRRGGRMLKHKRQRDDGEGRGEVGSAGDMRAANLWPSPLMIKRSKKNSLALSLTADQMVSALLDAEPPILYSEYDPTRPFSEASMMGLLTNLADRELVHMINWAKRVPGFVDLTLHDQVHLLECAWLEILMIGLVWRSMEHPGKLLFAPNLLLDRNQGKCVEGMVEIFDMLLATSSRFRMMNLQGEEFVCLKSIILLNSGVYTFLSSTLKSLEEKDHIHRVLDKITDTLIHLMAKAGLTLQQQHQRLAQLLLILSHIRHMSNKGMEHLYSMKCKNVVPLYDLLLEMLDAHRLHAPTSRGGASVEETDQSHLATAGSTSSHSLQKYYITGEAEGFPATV
Procedure, shortened: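 HeLa cells dosed with compound and imaged by fluorescence microscopy at 8 h; GFP induction from an ERE reporter quantified by high-content image analysis and fitted as gain of signal against DMSO baseline.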

[7] = target: Peroxisome proliferator-activated receptor gamma (Homo sapiens) (UniProt P37231); experiment: OT_PPARg_PPARgSRC1_0480: Odyssey Thera (OT) 8-hour Protein-Complementation Assay for Peroxisome Proliferator-activated Receptor Gamma / SRC-1 Co-activator (AID 2283387);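 note: nuclear to cytoplasmic split Venus YFP fluorescence ratio reporting PPARg SRC-1 interaction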
Procedure, shortened: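 Split-YFP (IFP1/IFP2) PPARg/SRC-1 reporter, HEK293T, 37 °C, 5% CO2; 8 h compound; formaldehyde fix + Draq5; high-content imaging, N/C ratio, ≥350 cells/image, positive direction vs DMSO.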

[8] = target: Peroxisome proliferator-activated receptor gamma (Homo sapiens) (UniProt P37231); experiment: OT_PPARg_PPARgSRC1_1440: Odyssey Thera (OT) 24-hour Protein-Complementation Assay for Peroxisome Proliferator-activated Receptor Gamma/ SRC-1 Co-activator (AID 2283388);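 note: nuclear to cytoplasmic ratio of reconstituted Venus YFP fluorescence in fixed imaged cells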
Procedure, shortened: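 Cells carrying the PPARg/SRC-1 fragment-complementation reporter receive compound for 24 hours, are fixed and counterstained with Draq5, then imaged. Increased nuclear relative to cytoplasmic YFP fluorescence above DMSO baseline indicates binding activity.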

[9] = target: Retinoic acid receptor RXR-alpha (Homo sapiens) (UniProt P19793); experiment: OT_NURR1_NURR1RXRa_0480: Odyssey Thera (OT) 8-hour HEK293T Protein Complementation Assay for Nurr1/retinoid X receptor (RXR) (AID 2283385)
Sequence of Retinoic acid receptor RXR-alpha (Homo sapiens) (P19793 whole entry, looked up, the tested form may be a part): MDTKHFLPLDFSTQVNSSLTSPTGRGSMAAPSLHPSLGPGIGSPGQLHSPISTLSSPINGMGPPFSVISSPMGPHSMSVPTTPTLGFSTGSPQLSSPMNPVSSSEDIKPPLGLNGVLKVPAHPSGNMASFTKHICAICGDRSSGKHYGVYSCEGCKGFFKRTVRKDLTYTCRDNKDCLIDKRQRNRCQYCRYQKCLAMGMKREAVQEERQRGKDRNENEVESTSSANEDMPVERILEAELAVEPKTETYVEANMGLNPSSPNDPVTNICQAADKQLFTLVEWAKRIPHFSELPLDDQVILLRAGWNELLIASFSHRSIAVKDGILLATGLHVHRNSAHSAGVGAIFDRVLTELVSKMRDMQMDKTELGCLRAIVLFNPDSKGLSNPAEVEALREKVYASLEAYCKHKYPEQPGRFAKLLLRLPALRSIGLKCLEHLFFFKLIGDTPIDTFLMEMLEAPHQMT
Procedure, shortened: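 HEK293T cells expressing Nurr1 and RXRα fused to reporter fragments were dosed with compound for 8 hours. Complex formation was read as fluorescence intensity and analysed as gain of signal against DMSO as baseline.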

[10] = CEETOX_H295R_OHPREG: CeeTox H295R High-throughput Steroidogenesis Assay for OH-Pregnenolone (OHPREG) (AID 2283434; active = hit-call score of the fitted dose curve at least 0.9, where 1 is the maximum; inactive = score below 0.9); details: actives raise or lower the signal
Procedure, shortened: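 Human adrenal H295R cells were prestimulated 48 h with 10 uM forskolin, then exposed 48 h to chemical in 0.1% DMSO. Medium 17alpha-hydroxypregnenolone was quantified by HPLC-MS/MS after MTBE extraction; bidirectional fitting versus DMSO baseline.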

[11] = target: Bile acid receptor (Homo sapiens) (UniProt Q96RI1); experiment: OT_FXR_FXRSRC1_0480: Odyssey Thera (OT) 8-hour HEK293T Protein-Complementation Assay for Farnesoid X receptor/SRC-1 Co-activator (AID 2283383)
Sequence of Bile acid receptor (Homo sapiens) (Q96RI1 whole entry, looked up, the tested form may be a part): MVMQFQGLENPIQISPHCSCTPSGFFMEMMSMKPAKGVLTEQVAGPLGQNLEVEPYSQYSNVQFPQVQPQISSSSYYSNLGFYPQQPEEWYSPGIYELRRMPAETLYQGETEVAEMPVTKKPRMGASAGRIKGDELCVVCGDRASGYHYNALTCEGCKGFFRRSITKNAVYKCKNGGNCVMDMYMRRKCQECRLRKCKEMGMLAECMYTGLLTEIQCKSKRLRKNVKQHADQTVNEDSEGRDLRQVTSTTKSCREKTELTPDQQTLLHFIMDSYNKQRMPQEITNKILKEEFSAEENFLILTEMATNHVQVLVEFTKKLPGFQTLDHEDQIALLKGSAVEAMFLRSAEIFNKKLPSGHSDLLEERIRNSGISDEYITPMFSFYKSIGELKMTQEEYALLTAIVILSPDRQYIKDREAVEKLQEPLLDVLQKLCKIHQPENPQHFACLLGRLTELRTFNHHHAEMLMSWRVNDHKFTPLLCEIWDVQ
Procedure, shortened: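 HEK293T cells expressing FXR and SRC-1 fused to reporter fragments were dosed with compound for 8 h; fluorescence from the reconstituted reporter marked co-activator recruitment. Gain of signal was fitted against the DMSO baseline.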

[12] = target: Retinoic acid receptor RXR-alpha (Homo sapiens) (UniProt P19793); experiment: OT_NURR1_NURR1RXRa_1440: Odyssey Thera (OT) 24-hour HEK293T Protein Complementation Assay for Nurr1/retinoid X receptor (RXR) (AID 2283386)
Procedure, shortened: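 HEK293T cells were dosed with compound and read 24 h later by fluorescence intensity in a protein-fragment complementation format, where Nurr1–RXRα interaction reconstitutes a split reporter. Activity was fitted as gain of signal relative to DMSO baseline.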

[13] = target: human Thyroid Receptor Alpha (TRa), THRA (gene 7067) (UniProt P10827); experiment: NVS_NR_hTRa_Antagonist: NovaScreen (NVS) Nuclear Receptor Binding Assay for human Thyroid Receptor Alpha Antagonism (TRa) (AID 2283362);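 note: activity is loss of signal relative to DMSO baseline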
Procedure, shortened: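 In this biochemical format, receptor protein is dosed with chemical and read after 1 hour via AlphaLISA. Decreases from the DMSO baseline indicate antagonist activity; screening used 25 uM in duplicate before concentration-response confirmation.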

[14] = target: guinea pig Sigma Receptor, Non-selective Binding, SIGMAR1 (gene 100135589) (UniProt Q60492); experiment: NVS_OR_gSIGMA_NonSelective: NovaScreen (NVS) Nuclear Receptor Binding Assay for guinea pig Sigma Receptor, Non-selective Binding (AID 2283367)
Sequence of guinea pig Sigma Receptor, Non-selective Binding, SIGMAR1 (gene 100135589) (Q60492 whole entry, looked up): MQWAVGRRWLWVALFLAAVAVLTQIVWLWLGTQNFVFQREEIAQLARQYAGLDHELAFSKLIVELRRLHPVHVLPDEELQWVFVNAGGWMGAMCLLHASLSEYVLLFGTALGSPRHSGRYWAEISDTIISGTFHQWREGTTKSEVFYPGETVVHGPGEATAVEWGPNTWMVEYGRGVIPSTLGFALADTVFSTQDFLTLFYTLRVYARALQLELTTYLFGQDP
Procedure, shortened: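 Guinea pig brain membranes, cell-free radioligand binding; read 1 h after dosing by filter-based scintillation counting. Loss of signal vs DMSO baseline taken as displacement. Primary screen single concentration 25 uM in duplicate; actives retested in concentration series.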

[15] = target: rat Serotonin Transporter (SERT), Slc6a4 (gene 25553) (UniProt P31652); experiment: NVS_TR_rSERT: NovaScreen (NVS) Transporter Assay for rat Serotonin Transporter (SERT) (AID 2283375)
Procedure, shortened: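 Using rat forebrain membrane SERT, test chemicals compete with a radioligand for 1 hour, and bound counts are taken by filter-based scintillation. Screening starts at 25 uM in duplicate, followed by concentration series for actives.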

Measured: AC50

O=C1OC2(c3cc(Br)c(O)c(Br)c3Oc3c2cc(Br)c(O)c3Br)c2c(Cl)c(Cl)c(Cl)c(Cl)c21
active: [1] 3.83 µM

CCC/C=C/C=O
inactive: [2] | [3] | [4] | [5] | [6] | [7] | [8]

CC(C)C[C@H]1C(=O)N2CCC[C@H]2[C@]2(O)O[C@](NC(=O)[C@@H]3C=C4c5cccc6[nH]c(Br)c(c56)C[C@H]4N(C)C3)(C(C)C)C(=O)N12
active: [1] 1.44 µM | [2] 1.04 µM
inactive: [7] | [8]

COC(C)CCO (configuration not stated)
inactive: [3]

CC(C)=CCCC(C)=CCCC(C)=CCO
active: [5] 12.8 µM | [10] 28.1 µM
inactive: [2] | [9] | [7] | [8]

CCCCCCCCCCCCCC(=O)O
inactive: [3] | [5] | [6] | [11] | [12] | [7] | [8]

O=C[C@@H](O)[C@H](O)[C@H](O)CO
inactive: [3] | [5] | [9] | [12] | [7] | [8]
active: [4] 1.26 µM

c1ccc2[nH]ccc2c1
inactive: [13] | [2] | [4] | [5] | [9] | [12] | [7] | [8]

O=P(c1ccccc1)(c1ccccc1)c1ccccc1
active: [14] 6.83 µM

CCC(=O)/C=C/C1C(C)=CCCC1(C)C (configuration not stated)
inactive: [2] | [5] | [12] | [7] | [8]
active: [11] 50 µM | [9] 78.4 µM

COc1cc(C(C)(C)C)c(O)c(C(C)(C)C)c1
active: [11] 67 µM
inactive: [2] | [7] | [8]

O=C=NC1CCC(CC2CCC(N=C=O)CC2)CC1 (configuration not stated)
active: [14] 16.5 µM
inactive: [15]

OCCN1CCNCC1
inactive: [3] | [5] | [6] | [11] | [9] | [12] | [7] | [8]

NC(=O)NC1NC(=O)NC1=O (configuration not stated)
inactive: [2] | [9] | [12] | [7] | [8]

CSc1nc(NC2CC2)nc(NC(C)(C)C)n1
inactive: [9] | [7] | [8] | [10]
active: [2] 3.05 µM

c1ccc(CCCc2ccccn2)cc1
inactive: [3] | [5] | [6] | [9] | [7] | [8] | [10]
active: [11] 50 µM

CC(C)(C#N)c1cc(Cn2cncn2)cc(C(C)(C)C#N)c1
inactive: [2] | [5] | [11] | [12] | [7] | [8]
